From PubChem
Only some compounds are listed: those with a hit (about 0.25% of all), similar ones and a draw of the others.
BCR signal inh: qHTS Assay to Find Inhibitors of Chronic Active B-Cell Receptor Signaling. ABC-DLBCL IkBa-CBG/CBR reporter, luminescence ratio, 4 h. 340,000 compounds, 0.05% hits. Potency, µM (highest dose often 46.1 µM), without a hit: top-dose activity change, negative = inhibition, most hits filed as inhibitors. AID 493014, 2011; active means well fitted inhibition curve with a large enough effect in the signal ratio, with a control signal flat, not every such curve was filed as active; inconclusive means small, poorly fitted or top-dose-only effect, or effect the other way, or a change in a side signal; the % refers to the signal ratio;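 further: plate controls were basal doxycycline-induced cells for no effect and cells given 10 µM MG132 for full effect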
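Cell line TMD8 (human ABC DLBCL), stably expressing tet-inducible CBG68-IkBa fusion and CBR; IMDM/0.5% FBS; cpd up to 46 uM; dox induction, 4 h, 37C/5% CO2; dual luminescence; green/red ratio; MG132 control.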
PGK inhibitor: qHTS Assay to Find Inhibitors of Phosphoglycerate Kinase; Phosphoglycerate kinase, glycosomal (Trypanosoma brucei brucei), P07378; PGK/GAPDH coupled, Kinase-Glo luminescence, 60 min; Potency, µM (series often up to 57.5 µM), for the others: at the highest dose activity change, negative = inhibition, hits mostly inhibitors; 380,000 compounds, 0.043% hits; AID 602233, 2012; further: on the % scale 0 is the no-effect control and ±100 the full control effect; nearly all actives have a fitted effect of over 60% in size
Target sequence (P07378 whole entry, looked up): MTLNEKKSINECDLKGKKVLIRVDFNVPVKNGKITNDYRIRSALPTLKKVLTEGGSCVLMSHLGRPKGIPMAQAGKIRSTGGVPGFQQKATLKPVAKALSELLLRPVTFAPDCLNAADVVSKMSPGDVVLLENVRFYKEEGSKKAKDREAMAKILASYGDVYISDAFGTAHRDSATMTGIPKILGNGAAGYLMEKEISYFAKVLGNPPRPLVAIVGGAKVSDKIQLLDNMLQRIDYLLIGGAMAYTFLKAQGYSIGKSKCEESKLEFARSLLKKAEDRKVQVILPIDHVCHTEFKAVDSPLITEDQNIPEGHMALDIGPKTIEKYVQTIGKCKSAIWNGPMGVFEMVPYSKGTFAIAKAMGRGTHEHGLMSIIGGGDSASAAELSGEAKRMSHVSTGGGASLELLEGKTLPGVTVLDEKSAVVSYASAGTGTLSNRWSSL
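Recombinant glycosomal PGK reaction used 1,3-bisphosphoglycerate generated in-well by GAPDH (100nM final) in 100mM TEA pH 7.6, 5mM MgCl2, 0.01% Tween-20. After 60 minutes at room temperature, ATP was read by Kinase-Glo Plus luminescence end-point.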
Tb PFK block: qHTS Assay to Find Inhibitors of T. brucei phosphofructokinase; Potency, µM (titrated, usually from 57.5 µM), for the others: at the top dose activity, negative = inhibition, hits mostly inhibitors; T. brucei PFK, ADP-Glo luminescence; 330,000 compounds, 0.17% hits;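 further: 0% = uninhibited 1x PFK enzyme wells and -100% = no-enzyme wells; nearly all actives have a fitted effect of over 60% in size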
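1.25 nM PFK with 0.5 mM F6P and 0.1 mM ATP in 0.1 M TEA pH 8.0, 5 mM MgCl2, incubated 45 min at room temperature; ADP measured by ADP-Glo luminescence; compounds titrated up to 57 uM.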
ERG Ets-DNA blk: qHTS for Small Molecule Inhibitors of the ERG Ets/DNA interaction. fluorescence polarization, His-ERG Ets domain / labelled DNA. Potency, µM (top dose mostly 76.9 µM), inactives show at the highest dose FP activity, negative = inhibition, most hits filed as inhibitors. AID 624246, 2012. Transcriptional regulator ERG (Homo sapiens), P11308. 370,000 compounds, 0.028% hits; active means well fitted inhibition curve with a large enough effect in the polarisation, with a control signal flat; inconclusive means small, poorly fitted or top-dose-only effect, or effect the other way, or a change in a side signal; inactive means no such curve, though single readings can be large or run the other way; the % refers to the polarisation;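 further: polarization taken with two DNA probes labelled with fluorescein and Texas red; % of control where 0% means no effect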
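His-tagged ERG Ets domain (1 uM in the protein solution; 300mM KCl, 50mM Tris-HCl, 1mM EDTA, 1mM DTT, pH 7.5) received compound, then a probe mix of 5 nM fluorescein-DNA and 100nM Texas-615-DNA. Fluorescence polarization was read for both dyes.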
Pin1 inh: qHTS Assay to Find Inhibitors of Pin1. Potency, µM (doses to about 115 µM), without a hit: at the top dose activity, negative = inhibition, most hits filed as inhibitors. Pin1 FP peptide displacement, HiFluor488, 10 min. 390,000 compounds, 0.009% hits. Peptidyl-prolyl cis-trans isomerase NIMA-interacting 1 (Homo sapiens), Q13526; active means well fitted inhibition curve with a large enough effect in the polarisation, with a control signal flat, not every such curve was filed as active; inconclusive means small, poorly fitted or top-dose-only effect, or effect the other way, or a change in a side signal; inactive means no such curve, though single readings can be large or run the other way; the % refers to the polarisation; further: on the % scale 0 is the no-effect control and ±100 the full control effect
The depositor's hits bear a star; i = inactive; ? = inconclusive; . = not tested or not shown; [ ] = another dose, or the depositor's remark. Unless noted, the call rests on the fitted dose curve; in most records, active means well fitted curve in the direction sought with a large enough effect; inconclusive means small, poorly fitted or top-dose-only effect, or another doubt; inactive means no such curve, though single readings can be large; an effect the other way counts as inactive or inconclusive. Potency means the concentration at half of the fitted maximal effect.

SMILES	BCR signal inh	PGK inhibitor	Tb PFK block	ERG Ets-DNA blk	Pin1 inh
C[n+]1cc(C(O)(c2ccccc2)c2ccccc2)n2ccccc21	.	.	.	.	0%
COc1cccc(C)c1NC(=O)C(OC(=O)CNC(=O)c1ccccc1)c1ccccc1 (stereo unspecified)	.	.	.	.	5%
COc1ccc(NC(=O)CN(C)C(=O)c2cc3c(s2)CCCCC3)cc1	-6%	8%	3%	3%	0%
CCC(CC)C(=O)c1c[nH]c(C(=O)O)c1	1%	-4%	-2%	10%	0%
O=C1NC(=S)N(c2ccc(F)cc2)C(=O)/C1=C\c1ccoc1	-21%	10µM*	-17%	77%	?
Cc1cc2c(s1)c1cnn(Cc3c(Cl)cccc3Cl)c(=O)c1n2C	.	.	.	.	-2%
Cc1cc(C)c(S(=O)(=O)/N=C2/C=C(Sc3ncn[nH]3)C(=O)c3ccccc32)cc1C	?	?	?	-7%	38µM*
O=C(O)C1=C(C(=O)O)C2C=CC1C2	.	11µM*	.	-3%	-2%
Cc1cc2c(s1)c1cnn(Cc3c(F)cc(F)cc3F)c(=O)c1n2C	.	.	.	.	6%
CCCC(=O)OCCNc1cc(Sc2nccn2C)c2nonc2c1[N+](=O)[O-]	2.9µM*	4%	?	0%	4%
COc1ccc(Cn2c(=O)c3[nH]cnc3n(-c3ccccc3C)c2=O)cc1	16µM*	-3%	-2%	4%	-4%
Cc1cc(N2C(=O)c3ccccc3C2=O)n[nH]1	.	.	.	.	-6%
C=C(C)c1cc2c(s1)c1cnn(Cc3ccccc3F)c(=O)c1n2C	.	.	.	.	0%
O=C1N(Cc2cccnc2)C[C@@H]2C[C@@H](c3ccccc3C(F)(F)F)N3CCC[C@@]123	8%	i	-6%	32µM*	2%
O=C1NC(=S)N(c2ccc(F)cc2)C(=O)/C1=C/c1ccco1	4%	.	6.7µM*	.	.
O=C(CSC1=NS(=O)(=O)c2cc(F)ccc2N1)Nc1ccc(F)cc1	0%	9%	-12%	.	-3%
Cc1cc(C)c2oc(C(=O)Nc3ccc(S(=O)(=O)Nc4ncccn4)cc3)cc(=O)c2c1	.	-9%	.	1%	14%
COc1ccc(/C=C2\C(=O)NC(=S)N(C)C2=O)cc1C	11%	10µM*	-4%	5%	.
CCCSc1cc(NCCOC(=O)CCC)c([N+](=O)[O-])c2nonc12	-26%	-6%	0%	-9%	-8%
Cc1cccc(-n2c3nc(=O)[nH]c(=O)c-3cc3cc([N+](=O)[O-])ccc32)c1	12µM*	-12%	-11%	7%	-4%
COc1cc(/C=C/C(=O)OC(C)C(=O)Nc2c(C)n(C)n(-c3ccccc3)c2=O)ccc1O (stereo unspecified)	1%	8%	-6%	-1%	9%
CC1CC=CC2C1C(=O)N(Cc1ccccc1)C2c1ccc(-c2cc3ccccc3s2)cc1F (stereo unspecified)	.	.	.	.	6%
N/C(=N\OC(=O)c1ccccc1)c1ccccn1	?	?	?	-17%	-8%
C/C(=N/OC(=O)c1ccc(C)cc1)c1cccs1	1%	32µM*	?	-18%	-2%
COc1cc(OC)c2c(C)c(CC(=O)NCc3ccccc3OC)c(=O)oc2c1	.	?	.	-1%	2%
Cc1ccc(C(=O)O/N=C(\N)c2ccccn2)cc1	?	25µM*	?	-6%	-4%
CCOc1ccc(C(=O)O/N=C(\N)c2ccccn2)cc1	?	13µM*	?	2%	0%
COc1ccc(N)c2c1C(=O)c1ccccc1C2=O	?	-18%	2%	?	?
